Assay results as given in ChEMBL document CHEMBL1961873, “Compounds: GSK PKIS; Assays: Nanosyn kinase panel” (2012).

Experiments:
[1] = system: Proto-oncogene tyrosine-protein kinase receptor Ret (Homo sapiens), P07949 [Y791F]; conditions: at 1 µM
[2] = target: Macrophage-stimulating protein receptor (Homo sapiens) (UniProt Q04912); conditions: at 0.1 µM
[3] = target: Macrophage-stimulating protein receptor (Homo sapiens) (UniProt Q04912); conditions: at 1 µM
[4] = target: Proto-oncogene tyrosine-protein kinase ROS (Homo sapiens) (UniProt P08922); conditions: at 0.1 µM
[5] = target: Proto-oncogene tyrosine-protein kinase ROS (Homo sapiens) (UniProt P08922); conditions: at 1 µM
[6] = target: Proto-oncogene tyrosine-protein kinase Src (Homo sapiens) (UniProt P12931); conditions: at 0.1 µM
[7] = target: Proto-oncogene tyrosine-protein kinase Src (Homo sapiens) (UniProt P12931); conditions: at 1 µM
[8] = target: Tyrosine-protein kinase Srms (Homo sapiens) (UniProt Q9H3Y6); conditions: at 0.1 µM
[9] = target: Tyrosine-protein kinase Srms (Homo sapiens) (UniProt Q9H3Y6); conditions: at 1 µM
[10] = target: Tyrosine-protein kinase SYK (Homo sapiens) (UniProt P43405); conditions: at 0.1 µM
[11] = target: Tyrosine-protein kinase SYK (Homo sapiens) (UniProt P43405); conditions: at 1 µM
[12] = target: T1, Tyrosine-protein kinase Tec (Homo sapiens) (UniProt P42680); conditions: at 0.1 µM
T1 sequence (whole entry): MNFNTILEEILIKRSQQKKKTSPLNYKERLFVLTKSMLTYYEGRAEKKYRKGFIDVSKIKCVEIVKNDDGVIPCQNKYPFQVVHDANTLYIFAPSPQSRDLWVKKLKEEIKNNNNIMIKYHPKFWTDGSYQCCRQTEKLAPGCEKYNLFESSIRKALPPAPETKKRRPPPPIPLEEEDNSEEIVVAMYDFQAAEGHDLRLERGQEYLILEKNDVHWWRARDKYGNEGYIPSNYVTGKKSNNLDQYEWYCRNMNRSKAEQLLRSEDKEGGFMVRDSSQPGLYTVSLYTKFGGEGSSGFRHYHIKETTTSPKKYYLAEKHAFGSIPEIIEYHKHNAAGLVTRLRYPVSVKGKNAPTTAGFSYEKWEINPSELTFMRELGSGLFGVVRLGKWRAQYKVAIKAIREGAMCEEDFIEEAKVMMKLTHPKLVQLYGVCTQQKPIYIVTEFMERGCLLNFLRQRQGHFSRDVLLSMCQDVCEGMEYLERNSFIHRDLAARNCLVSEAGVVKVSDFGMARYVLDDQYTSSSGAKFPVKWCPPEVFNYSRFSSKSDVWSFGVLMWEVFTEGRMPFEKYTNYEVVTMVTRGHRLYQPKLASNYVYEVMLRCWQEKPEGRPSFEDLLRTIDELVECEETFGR

[13] = target: T1, Tyrosine-protein kinase Tec (Homo sapiens); conditions: at 1 µM
[14] = target: Angiopoietin-1 receptor (Homo sapiens) (UniProt Q02763); conditions: at 0.1 µM
[15] = target: Angiopoietin-1 receptor (Homo sapiens) (UniProt Q02763); conditions: at 1 µM
[16] = target: T2, Non-receptor tyrosine-protein kinase TNK1 (Homo sapiens) (UniProt Q13470); conditions: at 0.1 µM
T2 sequence (whole entry): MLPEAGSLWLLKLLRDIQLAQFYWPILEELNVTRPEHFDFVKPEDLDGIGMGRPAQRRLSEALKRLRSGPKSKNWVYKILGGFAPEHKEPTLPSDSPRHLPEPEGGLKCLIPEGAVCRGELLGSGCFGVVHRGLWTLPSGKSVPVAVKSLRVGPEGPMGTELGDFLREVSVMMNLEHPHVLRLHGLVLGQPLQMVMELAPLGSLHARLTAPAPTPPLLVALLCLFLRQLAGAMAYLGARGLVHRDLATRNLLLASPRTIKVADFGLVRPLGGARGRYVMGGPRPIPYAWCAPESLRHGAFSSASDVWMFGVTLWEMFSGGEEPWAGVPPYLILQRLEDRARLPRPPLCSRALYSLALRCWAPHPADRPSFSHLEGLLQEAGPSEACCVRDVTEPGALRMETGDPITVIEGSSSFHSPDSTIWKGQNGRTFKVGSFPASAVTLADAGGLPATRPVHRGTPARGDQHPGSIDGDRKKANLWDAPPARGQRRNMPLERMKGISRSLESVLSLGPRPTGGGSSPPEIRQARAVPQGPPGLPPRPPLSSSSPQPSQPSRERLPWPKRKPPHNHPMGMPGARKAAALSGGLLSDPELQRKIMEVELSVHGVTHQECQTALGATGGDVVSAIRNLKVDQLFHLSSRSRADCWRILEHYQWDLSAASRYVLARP

[17] = target: T2, Non-receptor tyrosine-protein kinase TNK1 (Homo sapiens); conditions: at 1 µM
[18] = target: Activated CDC42 kinase 1 (Homo sapiens) (UniProt Q07912); conditions: at 0.1 µM
[19] = target: Activated CDC42 kinase 1 (Homo sapiens) (UniProt Q07912); conditions: at 1 µM
[20] = target: High affinity nerve growth factor receptor (Homo sapiens) (UniProt P04629); conditions: at 0.1 µM;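 also: each value is a mean of replicate percent inhibition readings against TRKA kinase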
High affinity nerve growth factor receptor (Homo sapiens), sequence (P04629 33-796 limits assumed): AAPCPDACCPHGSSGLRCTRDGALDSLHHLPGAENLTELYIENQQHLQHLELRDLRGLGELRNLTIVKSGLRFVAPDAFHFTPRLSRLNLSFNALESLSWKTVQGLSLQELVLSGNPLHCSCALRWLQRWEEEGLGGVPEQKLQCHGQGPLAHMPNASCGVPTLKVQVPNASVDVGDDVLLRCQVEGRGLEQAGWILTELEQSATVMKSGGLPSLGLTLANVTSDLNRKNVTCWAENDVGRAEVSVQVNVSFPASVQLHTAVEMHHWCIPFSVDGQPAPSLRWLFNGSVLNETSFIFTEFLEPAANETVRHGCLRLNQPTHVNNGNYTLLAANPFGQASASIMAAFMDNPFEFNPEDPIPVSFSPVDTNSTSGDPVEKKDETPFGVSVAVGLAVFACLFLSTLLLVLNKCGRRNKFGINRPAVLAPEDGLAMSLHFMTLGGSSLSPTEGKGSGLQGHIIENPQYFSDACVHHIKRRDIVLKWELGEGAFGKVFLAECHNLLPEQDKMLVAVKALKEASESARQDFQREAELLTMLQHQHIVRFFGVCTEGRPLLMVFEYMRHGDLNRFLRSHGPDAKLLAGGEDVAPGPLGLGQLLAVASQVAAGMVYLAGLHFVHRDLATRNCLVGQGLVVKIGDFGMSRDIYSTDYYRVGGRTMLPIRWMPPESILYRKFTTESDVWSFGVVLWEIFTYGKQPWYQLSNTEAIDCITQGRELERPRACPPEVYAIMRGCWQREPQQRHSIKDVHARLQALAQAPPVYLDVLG

Proto-oncogene tyrosine-protein kinase ROS (Homo sapiens), sequence (P08922 whole entry): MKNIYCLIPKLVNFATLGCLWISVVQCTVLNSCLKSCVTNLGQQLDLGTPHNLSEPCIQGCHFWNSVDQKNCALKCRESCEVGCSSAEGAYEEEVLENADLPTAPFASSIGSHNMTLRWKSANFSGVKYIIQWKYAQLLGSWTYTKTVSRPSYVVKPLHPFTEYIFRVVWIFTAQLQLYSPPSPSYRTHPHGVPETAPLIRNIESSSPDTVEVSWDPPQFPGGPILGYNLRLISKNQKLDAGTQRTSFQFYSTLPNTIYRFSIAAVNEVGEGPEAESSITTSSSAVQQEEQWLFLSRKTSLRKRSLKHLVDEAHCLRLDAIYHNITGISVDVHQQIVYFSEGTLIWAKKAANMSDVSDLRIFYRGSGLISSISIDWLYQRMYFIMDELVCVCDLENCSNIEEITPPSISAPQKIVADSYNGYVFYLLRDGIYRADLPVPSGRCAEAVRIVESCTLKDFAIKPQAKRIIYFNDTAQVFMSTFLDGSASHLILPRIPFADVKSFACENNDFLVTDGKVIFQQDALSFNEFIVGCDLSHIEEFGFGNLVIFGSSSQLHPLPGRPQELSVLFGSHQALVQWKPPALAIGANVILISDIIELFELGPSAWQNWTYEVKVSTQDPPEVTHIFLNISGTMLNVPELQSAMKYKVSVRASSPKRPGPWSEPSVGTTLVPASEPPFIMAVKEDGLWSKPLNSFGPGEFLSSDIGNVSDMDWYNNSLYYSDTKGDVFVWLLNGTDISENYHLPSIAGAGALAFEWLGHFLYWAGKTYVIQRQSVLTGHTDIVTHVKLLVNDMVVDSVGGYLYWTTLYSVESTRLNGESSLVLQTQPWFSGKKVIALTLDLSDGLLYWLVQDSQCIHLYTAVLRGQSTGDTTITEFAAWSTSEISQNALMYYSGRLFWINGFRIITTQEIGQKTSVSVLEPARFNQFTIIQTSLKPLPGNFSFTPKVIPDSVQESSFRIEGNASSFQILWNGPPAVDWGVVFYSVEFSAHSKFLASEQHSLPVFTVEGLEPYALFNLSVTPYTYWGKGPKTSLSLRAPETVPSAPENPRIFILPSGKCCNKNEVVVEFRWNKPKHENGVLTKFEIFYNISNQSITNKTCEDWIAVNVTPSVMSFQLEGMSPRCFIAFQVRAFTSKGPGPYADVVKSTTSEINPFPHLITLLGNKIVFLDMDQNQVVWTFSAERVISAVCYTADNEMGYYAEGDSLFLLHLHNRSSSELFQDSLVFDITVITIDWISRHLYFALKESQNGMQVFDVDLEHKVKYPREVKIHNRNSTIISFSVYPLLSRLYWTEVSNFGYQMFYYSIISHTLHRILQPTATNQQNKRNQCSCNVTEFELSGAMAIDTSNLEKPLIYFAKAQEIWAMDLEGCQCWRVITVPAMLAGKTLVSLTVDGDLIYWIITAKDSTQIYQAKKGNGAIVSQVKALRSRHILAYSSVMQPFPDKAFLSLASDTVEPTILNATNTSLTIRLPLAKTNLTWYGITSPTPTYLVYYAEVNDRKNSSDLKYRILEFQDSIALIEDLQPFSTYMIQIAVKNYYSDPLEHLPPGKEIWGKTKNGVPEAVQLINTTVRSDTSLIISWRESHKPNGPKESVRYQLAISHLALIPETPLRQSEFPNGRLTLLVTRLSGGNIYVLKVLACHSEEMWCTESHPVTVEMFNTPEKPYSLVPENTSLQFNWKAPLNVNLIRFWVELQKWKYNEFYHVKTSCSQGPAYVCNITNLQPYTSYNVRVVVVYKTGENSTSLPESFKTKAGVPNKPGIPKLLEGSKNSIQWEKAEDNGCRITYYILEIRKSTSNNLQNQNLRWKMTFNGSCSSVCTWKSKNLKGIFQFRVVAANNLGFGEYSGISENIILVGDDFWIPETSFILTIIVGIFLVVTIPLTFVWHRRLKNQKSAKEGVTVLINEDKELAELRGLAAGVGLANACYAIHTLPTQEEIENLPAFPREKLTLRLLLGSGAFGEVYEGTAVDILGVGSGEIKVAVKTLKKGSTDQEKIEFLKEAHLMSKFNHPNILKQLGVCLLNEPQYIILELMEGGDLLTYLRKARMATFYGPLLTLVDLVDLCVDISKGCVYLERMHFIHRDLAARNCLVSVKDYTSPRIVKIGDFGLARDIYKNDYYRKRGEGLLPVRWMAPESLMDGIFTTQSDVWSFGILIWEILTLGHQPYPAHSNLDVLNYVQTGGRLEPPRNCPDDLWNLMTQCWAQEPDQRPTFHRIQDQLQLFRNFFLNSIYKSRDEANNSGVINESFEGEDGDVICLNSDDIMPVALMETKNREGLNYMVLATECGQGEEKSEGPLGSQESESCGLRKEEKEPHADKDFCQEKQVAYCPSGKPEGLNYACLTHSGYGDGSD
Tyrosine-protein kinase Srms (Homo sapiens), sequence (Q9H3Y6 whole entry): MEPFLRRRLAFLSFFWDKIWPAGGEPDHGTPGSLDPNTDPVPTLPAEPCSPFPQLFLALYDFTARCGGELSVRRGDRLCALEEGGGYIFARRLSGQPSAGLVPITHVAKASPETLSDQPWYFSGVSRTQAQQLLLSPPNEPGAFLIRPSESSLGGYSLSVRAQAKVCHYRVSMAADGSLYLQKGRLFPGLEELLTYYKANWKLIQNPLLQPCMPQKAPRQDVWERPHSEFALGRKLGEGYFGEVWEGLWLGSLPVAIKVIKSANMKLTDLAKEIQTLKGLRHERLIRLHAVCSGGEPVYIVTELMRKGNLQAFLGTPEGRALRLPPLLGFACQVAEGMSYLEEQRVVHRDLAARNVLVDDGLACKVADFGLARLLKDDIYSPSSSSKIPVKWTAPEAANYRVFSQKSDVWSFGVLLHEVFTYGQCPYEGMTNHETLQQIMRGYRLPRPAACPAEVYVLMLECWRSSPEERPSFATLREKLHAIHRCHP
Proto-oncogene tyrosine-protein kinase Src (Homo sapiens), sequence (P12931 2-536 limits assumed): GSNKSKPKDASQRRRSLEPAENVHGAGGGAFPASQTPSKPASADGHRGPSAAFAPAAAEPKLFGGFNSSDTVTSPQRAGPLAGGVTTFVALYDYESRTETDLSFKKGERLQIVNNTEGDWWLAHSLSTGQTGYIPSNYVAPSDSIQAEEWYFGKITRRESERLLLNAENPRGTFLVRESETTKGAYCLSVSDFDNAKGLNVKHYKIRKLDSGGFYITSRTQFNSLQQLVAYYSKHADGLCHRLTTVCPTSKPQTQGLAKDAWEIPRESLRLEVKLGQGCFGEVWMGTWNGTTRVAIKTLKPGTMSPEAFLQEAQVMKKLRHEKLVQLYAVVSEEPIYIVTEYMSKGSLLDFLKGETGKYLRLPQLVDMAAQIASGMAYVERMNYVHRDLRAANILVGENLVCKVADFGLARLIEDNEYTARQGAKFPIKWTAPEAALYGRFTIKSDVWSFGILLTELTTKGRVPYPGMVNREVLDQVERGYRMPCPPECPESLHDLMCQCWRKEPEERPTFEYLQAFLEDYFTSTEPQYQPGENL

Row | SMILES | inhibition [1] [%] | inhibition [2] [%] | inhibition [3] [%] | inhibition [4] [%] | inhibition [5] [%] | inhibition [6] [%] | inhibition [7] [%] | inhibition [8] [%] | inhibition [9] [%] | inhibition [10] [%] | inhibition [11] [%] | inhibition [12] [%] | inhibition [13] [%] | inhibition [14] [%] | inhibition [15] [%] | inhibition [16] [%] | inhibition [17] [%] | inhibition [18] [%] | inhibition [19] [%] | inhibition [20] [%]
1 | CCCN(CCS(C)(=O)=O)Cc1ccc(-c2ccc3ncnc(Nc4ccc(OCc5cccc(F)c5)c(Cl)c4)c3c2)o1 | 2.22 | 2.96 | 4.1 | 2.72 | 6.67 | 3.8 | 6.22 | 1.1 | 2.29 | -1.64 | 1.17 | 2.93 | 4.68 | 1.56 | 6.25 | 1.24 | 12 | 0.32 | 1.4 | 2.55
2 | COc1ccc(-c2nn3ncccc3c2-c2ccnc(Nc3ccc4c(c3)OCCO4)n2)cc1 | 56.2 | -3.38 | 8.88 | 6.79 | 21.9 | 7.57 | 51.7 | 0.02 | 0.99 | 1.19 | -0.41 | 1.33 | 11.9 | 8.07 | 45.9 | 6.95 | 51.1 | -0.12 | 3.47 | 0.04
3 | Cc1ccc(O)cc1Nc1ccnc2cc(-c3ccccn3)ccc12 | 93.5 | -2 | 4.51 | 6.57 | 7.97 | 61 | 90.4 | 9.32 | 39.8 | -5.01 | 1.9 | 46 | 83.4 | 7.91 | 48.2 | 8.49 | 38.1 | 2.64 | 18 | 4
4 | CC(=O)Nc1cccc(C#Cc2cncnc2Nc2ccc(OCc3cccc(F)c3)c(Cl)c2)c1 | 13.3 | 0.77 | 4.22 | 7.46 | 12.2 | 10.8 | 6.18 | 2.87 | 0.23 | 3.21 | 0.71 | 5.52 | 8.88 | 1.44 | 7.33 | 0.67 | 1.04 | 1.8 | 5.63 | 0.89
5 | CC(C)(CO)CNC(=O)c1ccc2c(c1)/C(=N/Nc1ccc(S(N)(=O)=O)cc1)C(=O)N2 | 56.3 | 3.52 | 2.41 | 0.74 | 3.7 | 5.77 | 34.2 | -0.93 | 0.39 | 0.61 | -2.05 | 0.59 | 5.32 | -0.74 | 0.79 | 0.66 | 10.3 | -0.56 | 0.03 | 1.4
6 | Nc1nc(-c2ccc(F)cc2)c(-c2ccc3ncccc3n2)s1 | 14 | -8.7 | 7.82 | 4.44 | 15.8 | -1.89 | 14.2 | 0.67 | 3.74 | -1.32 | 0.4 | 4.57 | 6.46 | 1.26 | 4.32 | 4.65 | 6.8 | 1.85 | 3.57 | 4.1
7 | COc1cccc(-n2ncc3c(N/N=C/c4ccc(F)cc4)ncnc32)c1 | 18.6 | 3.4 | 13.7 | 3.85 | 8.02 | 14.6 | 49.2 | -1.01 | 3.9 | -4.34 | -3.59 | 5 | 9.02 | 2.18 | 5.99 | 5.45 | 12.4 | 1.52 | 3.5 | 4.72
8 | COC(=O)Nc1nc2ccc(Oc3ccc(NC(=O)Nc4cccc(Cl)c4)cc3)cc2[nH]1 | 79.7 | 2.59 | 6.24 | 1.51 | 2.59 | 4.21 | 1.43 | -2.84 | -1.42 | 0.41 | 0.56 | -0.16 | 1.83 | 17.1 | 44.7 | 2.25 | 7.76 | 0.12 | -0.32 | 15.6
9 | Fc1cccc(COc2ccc(Nc3ncnc4sc(-c5ccco5)cc34)cc2Cl)c1 | 6.83 | -0.84 | 3.24 | 1.53 | 8.29 | 7.3 | 6.58 | -3.52 | -1.36 | -3.2 | -6.92 | 0.94 | 5.13 | 4.1 | 6.76 | 1.8 | 17 | 1.13 | 1.93 | 1.02
10 | CCc1nn2ncccc2c1-c1ccnc(NC2CC2)n1 | 6.92 | 6.26 | 6.01 | 4.86 | 5.32 | 6.38 | 7.08 | 1.77 | 1.02 | 0.63 | 2.4 | 3.41 | 4.89 | 4.14 | 6.65 | 1.41 | 5.48 | 1.22 | 2.89 | 0.51
11 | NS(=O)(=O)c1ccc(N/N=C2\C(=O)Nc3ccc4ncccc4c32)cc1 | 77.7 | 2.25 | 13.3 | 8.1 | 35.3 | 19.3 | 71.1 | -0.11 | 3.96 | -9.38 | 22.4 | 8.53 | 38.3 | 5.02 | 11.5 | 14.6 | 56.8 | 1.85 | 8.38 | 6.88
12 | CC1=C(C(=O)Nc2cc(Cl)c3[nH]ncc3c2)C(c2ccc(C(F)(F)F)cc2)CC(=O)N1 (stereo not given) | 18.1 | 13.4 | 11.4 | 4.57 | 6.5 | 1.84 | 30.8 | -1.35 | 3.11 | -2.63 | 1.05 | 3.36 | 6.05 | 4.83 | 5.04 | 4.45 | 3.87 | 0.65 | 2.37 | 3.77
13 | COC(=O)Nc1nc2ccc(S(=O)(=O)c3ccc(NC(=O)Nc4cc(C(F)(F)F)ccc4F)cc3)cc2[nH]1 | 0.06 | 0.24 | 1.14 | 2.51 | 3.41 | 7.41 | 6.38 | -0.37 | -3.26 | 1.38 | 0.05 | 3.65 | 2.49 | 5.47 | 10.9 | -0.2 | -6.28 | 0.69 | 0.6 | 1.94
